Source: PubChem BioAssay
Results with a measured potency or affinity are listed apart. Results filed as inconclusive are left out. Calls of active or inactive are those of the source.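 The calls were made as follows, unless noted: active = a dose-response fit showing signal loss, with half-maximal concentration no higher than twice the top tested dose; inconclusive = flat fit between 30% and 70% signal loss, or poor fit; inactive = the rest.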

What was measured:
[1] = Cryptococcus neoformans growth inhibition, dose response, Alamar Blue, cherry-picks (AID 686998;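 active = falling signal with fitted half-maximal potency no higher than twice the top valid tested dose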); settings: 24 h; series mostly up to 35 µM
[2] = inducers of Cryptococcus neoformans cell lysis, dose response, AK release luminescence, cherry-picks (AID 687000;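 active = fitted dose curve reaches 40% lysis signal rise at or below the highest valid concentration tested for that sample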;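 also: luminescent detection of adenylate kinase leaking from lysed yeast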); settings: C. neoformans lysis, adenylate kinase release luminescence, 4 h, 100% = twice the neutral-control signal; series mostly up to 15 µM
[3] = HepG2 cell cytotoxicity, dose response, cytotoxicity control, cherry-picks, set 2 (AID 687002); settings: HepG2 viability, ATP luminescence (CellTiter-Glo), 48 h; series mostly up to 26 µM
[4] = HeLa cell cytotoxicity, dose response, cytotoxicity control, ATP luminescence, cherry-pick samples (AID 687004;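 active = a fitted half-maximal concentration no higher than twice the top valid tested dose, with signal falling as cells die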); settings: HeLa viability, ATP luminescence (CellTiter-Glo), 48 h; series mostly up to 26 µM

Measured: outcome

CCC(=O)N1[C@H](CO)[C@H](c2ccccc2)[C@H]1CN(CC)C(=O)c1cccc(F)c1
inactive: all assays above

Cc1ccc(S(=O)(=O)N2C[C@@H](O)COC[C@H]3O[C@H](CC(=O)NCc4ccc5c(c4)OCO5)CC[C@@H]32)cc1
inactive: all assays above

CNC[C@@H]1OCCCC[C@H](C)Oc2ccc(NC(=O)Nc3ccc(F)cc3)cc2C(=O)N([C@@H](C)CO)C[C@H]1C
inactive: all assays above

Cc1noc(C)c1NC(=O)Nc1cccc2c1O[C@H](CN(C)S(=O)(=O)c1cn(C)cn1)[C@H](C)CN([C@H](C)CO)C2=O
inactive: all assays above

CCCNC(=O)[C@@H]1[C@@H](CO)[C@@H]2Cn3c(cccc3=O)[C@H]1N2C(=O)Nc1cc(F)ccc1F
inactive: all assays above

Cc1ccc(S(=O)(=O)Nc2ccc3c(c2)C(=O)N([C@@H](C)CO)C[C@@H](C)[C@@H](CN(C)S(=O)(=O)c2ccc(Cl)cc2)OCCCC[C@H](C)O3)cc1
inactive: all assays above

C[C@H]1CN([C@@H](C)CO)C(=O)Cc2cc(NC(=O)C3CC3)ccc2O[C@H]1CN(C)Cc1ccc(-c2ccccc2)cc1
inactive: all assays above

O=C(C[C@@H]1C[C@@H]2c3cc(NC(=O)Nc4ccc(F)cc4)ccc3O[C@@H]2[C@@H](CO)O1)NCC1CC1
inactive: all assays above

C[C@H]1CN([C@@H](C)CO)C(=O)c2cccc(NS(C)(=O)=O)c2O[C@H]1CN(C)C(=O)Nc1ccc2c(c1)OCO2
inactive: all assays above

C/C=C/c1ccc([C@@H]2[C@@H](CNC(=O)c3ccccc3)N(C(C)=O)[C@H]2CO)cc1
inactive: all assays above

C[C@@H]1CN([C@H](C)CO)C(=O)Cc2cc(NC(=O)CCCCCC(=O)Nc3ccccc3N)ccc2O[C@H]1CN(C)Cc1ccc2c(c1)OCO2
inactive: all assays above

Cc1noc(C)c1NC(=O)Nc1ccc2c(c1)C(=O)N([C@H](C)CO)C[C@@H](C)[C@H](CN(C)C(=O)Nc1ccc(F)cc1)OCCCC[C@@H](C)O2
inactive: all assays above

C[C@H](CO)N1C[C@H](C)[C@@H](CN(C)S(=O)(=O)c2ccc(Cl)cc2)Oc2c(NS(=O)(=O)c3ccc(F)cc3)cccc2C1=O
inactive: all assays above

CC(C)(C)SCCNC(=O)CN(c1ccccc1)S(=O)(=O)c1ccc(F)cc1
inactive: all assays above

Cc1cccc(C)c1NC(=O)C(CCc1ccccc1)N1CCN(CCN(C)C)CC1 (stereo unspecified)
inactive: all assays above

C[C@@H]1CN([C@H](C)CO)C(=O)CCCn2cc(nn2)CO[C@@H]1CN(C)C(=O)CCCN(C)C
inactive: all assays above

C[C@@H]1CN([C@@H](C)CO)C(=O)CCCn2nncc2CO[C@H]1CN(C)Cc1cccc(C(F)(F)F)c1
inactive: all assays above

CCCNC(=O)N1C[C@H](O)COC[C@H]2O[C@H](CC(=O)N3CCN(C)CC3)CC[C@@H]21
inactive: all assays above

COc1ccc(CN(C)C[C@@H]2Oc3c(NC(=O)Nc4cccc5ccccc45)cccc3C(=O)N([C@@H](C)CO)C[C@@H]2C)cc1
inactive: all assays above

COc1ccccc1CNC(=O)COc1ccc2c(c1)CCC2
inactive: all assays above

CNC[C@@H]1OCCCC[C@H](C)Oc2ccc(NC(=O)NC(C)C)cc2C(=O)N([C@H](C)CO)C[C@H]1C
inactive: all assays above

COc1ccc(-c2cnc3c(c2)C(=O)N([C@@H](C)CO)C[C@H](C)[C@@H](CN(C)S(C)(=O)=O)O3)cc1
inactive: all assays above

O=C(C[C@@H]1C=C[C@@H](NC(=O)c2cccc(F)c2)[C@H](CO)O1)NCCN1CCCC1
inactive: all assays above

CN1C(=O)c2cc(NS(C)(=O)=O)ccc2OC[C@@H]2O[C@@H](CC(=O)O)CC[C@H]21
inactive: all assays above

COc1ccccc1NC(=O)N[C@H]1CC[C@@H](CCn2cc(-c3ccccc3OC)nn2)O[C@@H]1CO
inactive: all assays above

CC=Cc1ccc2n(c1=O)C[C@H]1[C@H](CO)[C@@H](C(=O)NCc3ccc4c(c3)OCO4)[C@@H]2N1C(=O)C1CC1 (mixture of isomers)
inactive: all assays above

O=C(NCCc1ccccc1)[C@H]1[C@H](CO)[C@H]2Cn3c(cccc3=O)[C@@H]1N2C(=O)C1CCC1
inactive: all assays above

CCCNC(=O)N1[C@H](CO)[C@@H](c2ccc(C3=CCCC3)cc2)[C@@H]1CN(C)C(C)=O
inactive: all assays above

CC(=O)N(C)C[C@H]1Oc2cc(C#Cc3ccc(F)cc3)ccc2S(=O)(=O)N([C@H](C)CO)C[C@@H]1C
inactive: all assays above

CC(C)NC(=O)Nc1ccc2c(c1)C(=O)N([C@@H](C)CO)C[C@@H](C)[C@H](CN(C)C(=O)Cc1ccccc1)OCCCC[C@@H](C)O2
inactive: all assays above

C[C@H]1CN([C@@H](C)CO)C(=O)Cc2cc(NC(=O)Nc3ccccc3)ccc2O[C@@H]1CN(C)C(=O)Nc1ccc2c(c1)OCO2
inactive: all assays above

C[C@@H]1CCCCO[C@@H](CN(C)CC2CCCCC2)[C@@H](C)CN([C@@H](C)CO)C(=O)c2cc(NS(=O)(=O)c3ccccc3)ccc2O1
inactive: all assays above

COc1cccc(S(=O)(=O)N2C[C@@H](O)COC[C@@H]3O[C@H](CC(=O)N4CCN(C)CC4)CC[C@H]32)c1
inactive: all assays above

O=C(C[C@@H]1CC[C@@H]2[C@H](COC[C@H](O)CN2S(=O)(=O)c2ccc(Oc3ccccc3)cc2)O1)NC1CCC1
inactive: all assays above

CCCC#Cc1ccc2c(c1)O[C@@H](CN(C)C)[C@@H](C)CN([C@@H](C)CO)S2(=O)=O
inactive: all assays above

COCC(=O)N(C)C[C@@H]1Oc2ncc(C#CCC3CCCC3)cc2C(=O)N([C@@H](C)CO)C[C@H]1C
inactive: all assays above

O=S(=O)(NC[C@@H]1[C@@H](c2ccccc2)[C@H](CO)N1CC1CC1)c1ccccc1
inactive: all assays above

CC(C)NC(=O)N(C)C[C@@H]1OCCCC[C@@H](C)Oc2ccc(NC(=O)c3ccccc3)cc2C(=O)N([C@H](C)CO)C[C@@H]1C
inactive: all assays above

C[C@H]1CN([C@@H](C)CO)C(=O)c2cccc(N(C)C)c2O[C@@H]1CN(C)C(=O)Nc1cccc2ccccc12
inactive: all assays above

O=C(CN(c1ccccc1)S(=O)(=O)c1ccc(F)cc1)NC1CCS(=O)(=O)C1 (stereo unspecified)
inactive: all assays above

C[C@@H]1CN([C@@H](C)CO)C(=O)c2cccc(NC(=O)Nc3ccccc3)c2O[C@H]1CN(C)S(=O)(=O)c1cn(C)cn1
inactive: all assays above

O=C(N[C@H]1CC[C@@H](CCn2cc(-c3ccccc3)nn2)O[C@@H]1CO)c1cnccn1
inactive: all assays above

CO[C@H]1CN(C)C(=O)c2cc(NC(=O)Nc3cccc(F)c3)ccc2OC[C@H](C)N(C)C[C@H]1C
inactive: all assays above

COCCNC(=O)C[C@H]1CC[C@@H]2[C@H](COC[C@H](O)CN2S(=O)(=O)c2ccccc2C)O1
inactive: all assays above

O=C(NC1CCCC1)N1CCCCN2[C@H](CO)[C@@H](c3ccc(-c4cncnc4)cc3)[C@H]2C1
inactive: all assays above

CCS(CC)=NS(=O)(=O)c1ccc(NC(C)=O)cc1
inactive: all assays above

C[C@@H]1CN([C@@H](C)CO)C(=O)c2cccc(N(C)C)c2O[C@H]1CN(C)C(=O)Nc1ccc(C(F)(F)F)cc1
inactive: all assays above

O=C(CSc1ncnc2c1cnn2-c1ccccc1Cl)N1CCN(C(=O)c2ccco2)CC1
inactive: all assays above

COCCNC(=O)C[C@@H]1C[C@@H]2c3cc(NC(=O)C4CCOCC4)ccc3O[C@@H]2[C@@H](CO)O1
inactive: all assays above

CN1C(=O)c2cc(NS(C)(=O)=O)ccc2OC[C@@H]2O[C@@H](CC(=O)O)CC[C@@H]21
inactive: all assays above

Cc1ccc(NC(=O)C2(C)CCN2C(=O)CC2CC2)cc1C (stereo unspecified)
inactive: all assays above

O=C(Cc1ccccc1)N[C@H]1C=C[C@@H](CC(=O)N2CCOCC2)O[C@H]1CO
inactive: all assays above

CCC(=O)N(C)C[C@H]1Oc2cc(C#CC(C)(C)O)ccc2S(=O)(=O)N([C@@H](C)CO)C[C@@H]1C
inactive: all assays above

CNC[C@H]1Oc2ccc(NC(=O)Cc3cn(C)c4ccccc34)cc2CC(=O)N([C@@H](C)CO)C[C@H]1C
inactive: all assays above
